Experimental data taken from PubChem BioAssay (NCATS).
Inconclusive results are not listed. A number with no mark means an inactive call. Active and inactive are the calls of the source. Calls follow the shape of the dose curve; as a rule, active = well fitted inhibition curve with a large enough effect; inconclusive = small, poorly fitted or top-dose-only effect; inactive = flat fitted curve, though single readings scatter.

What follows are molecules tested against Ubiquitin carboxyl-terminal hydrolase 1 (Homo sapiens) (UniProt O94782) (assay: Inhibitors of USP1/UAF1: Pilot qHTS (AID 504865; also: nearly all actives have a fitted effect of over 35% in size;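 as to activity change, negative = inhibition: rhodamine fluorescence freed from ubiquitin-rhodamine substrate followed over time; top concentration of the series differs between compounds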)). Conditions: purified USP1/UAF1, Ub-rhodamine cleavage fluorescence; series mostly up to 114 µM; activity change, negative = inhibition: at the top concentration.
Ubiquitin carboxyl-terminal hydrolase 1 (Homo sapiens), sequence (O94782 whole entry, looked up): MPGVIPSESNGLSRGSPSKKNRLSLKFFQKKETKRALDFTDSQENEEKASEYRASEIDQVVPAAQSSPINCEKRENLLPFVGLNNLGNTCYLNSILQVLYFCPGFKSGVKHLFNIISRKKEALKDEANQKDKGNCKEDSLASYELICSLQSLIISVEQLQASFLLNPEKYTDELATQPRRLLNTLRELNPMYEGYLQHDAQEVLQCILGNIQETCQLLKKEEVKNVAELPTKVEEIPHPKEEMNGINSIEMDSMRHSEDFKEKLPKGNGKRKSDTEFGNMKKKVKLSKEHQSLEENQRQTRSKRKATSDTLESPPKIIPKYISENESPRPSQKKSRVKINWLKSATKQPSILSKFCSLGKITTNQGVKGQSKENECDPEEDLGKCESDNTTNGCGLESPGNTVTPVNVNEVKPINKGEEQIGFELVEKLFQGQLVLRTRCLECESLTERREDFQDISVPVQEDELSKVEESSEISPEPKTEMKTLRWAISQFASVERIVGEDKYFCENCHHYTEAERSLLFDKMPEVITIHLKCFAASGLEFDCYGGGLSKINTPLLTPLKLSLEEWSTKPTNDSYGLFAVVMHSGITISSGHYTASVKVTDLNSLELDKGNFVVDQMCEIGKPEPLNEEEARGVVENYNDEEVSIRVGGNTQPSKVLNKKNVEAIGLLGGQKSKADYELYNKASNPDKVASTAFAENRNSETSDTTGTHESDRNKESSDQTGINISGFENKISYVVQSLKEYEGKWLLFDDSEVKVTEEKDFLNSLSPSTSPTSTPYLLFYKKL
Outline: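 Deubiquitinase activity followed as kinetic rhodamine fluorescence release from 150 nM Ub-Rho. 1 nM USP1/UAF1 with compound, after 15 min room-temperature preincubation, in HEPES pH 7.8 buffer containing TCEP, EDTA, BSA and Tween-20.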
% is scaled to controls: 0 for no effect and ±100 for the full control effect; potency is read from the fitted curve at half-maximal effect.

Row | SMILES | activity change, negative = inhibition | Potency
1 | CCCCCCCCCCCCCCCC(=O)OCC(COC(=O)CCCCCCCCCCCCCCC)OC(=O)CCCCCCCCCCCCCCC | -8.34% | 
2 | NC(=O)c1ncn(C2OC(CO)C(O)C2O)n1 (configuration not stated) | 2.23% | 
3 | Nc1c(N=Nc2ccc(-c3ccc(N=Nc4cc(S(=O)(=O)O)c5ccccc5c4N)cc3)cc2)cc(S(=O)(=O)O)c2ccccc12 |  | 15.8 µM (active)
4 | CN1Cc2c(N)cccc2C(c2ccccc2)C1 (configuration not stated) |  | inactive
5 | CCCCCCCCCCCC[n+]1ccc2ccccc2c1 |  | 89.1 µM (active)
6 | Clc1cc(Cl)c(OCC#CI)cc1Cl | -5.4% | 
7 | C[C@]12CCC(=O)C=C1CC[C@@H]1[C@@H]2[C@@H](O)C[C@@]2(C)[C@H]1CC[C@]2(O)C(=O)COP(=O)(O)O | -4.28% | 
8 | CCCCCCC(O)C/C=C/CCCCCCCC(=O)O (configuration not stated) | -6.35% | 
9 | CC1(C)S[C@@H]2[C@H](NC(=O)Cc3ccccc3)C(=O)N2[C@H]1C(=O)O | 2.16% [at 54.9 µM] | 
10 | Cc1cc(/C=C/c2ccc3cc(N(C)C)ccc3[n+]2C)c(C)n1-c1ccccc1 |  | 44.7 µM (active)
11 | CC(=O)Oc1cc(C)c(OC(C)=O)c2ccccc12 | -9.04% | 
12 | CC(NNC(=O)c1ccccc1)c1ccccc1 (configuration not stated) | -9.41% | 
13 | NC1C2CN(c3nc4c(cc3F)c(=O)c(C(=O)O)cn4-c3ccc(F)cc3F)CC12 (configuration not stated) | -5.22% | 
14 | C[C@@H]1CCC2[C@@H](C)[C@@H](O)O[C@@H]3O[C@@]4(C)CC[C@@H]1[C@@]23OO4 (some centres not stated) | -6.95% | 
15 | COC(F)(F)C(Cl)Cl | -0.989% | 
16 | CCN(CC)Cc1cc(Nc2ccnc3cc(Cl)ccc23)ccc1O | -12% [at 54.9 µM] | 
17 | C=C1C(=CC=C2CCC[C@@]3(C)[C@@H]2CC[C@H]3[C@H](C)CCCC(C)C)C[C@@H](O)C[C@@H]1O |  | 22.4 µM (active)
18 | COC(C(=O)C(O)C(C)O)C1Cc2cc3cc(OC4CC(OC5CC(O)C(O)C(C)O5)C(O)C(C)O4)c(C)c(O)c3c(O)c2C(=O)C1OC1CC(OC2CC(OC3CC(C)(O)C(O)C(C)O3)C(O)C(C)O2)C(O)C(C)O1 (configuration not stated) | 7.48% | 
19 | COCC(=O)Nc1cc(Sc2ccccc2)ccc1N=C(NC(=O)OC)NC(=O)OC | -4.25% | 

Row | SMILES | activity change, negative = inhibition | Potency
20 | Nc1c(Br)cc(Br)cc1CNC1CCC(O)CC1 (configuration not stated) |  | inactive
21 | CC1=C(/C=C/C(C)=C/C=C/C(C)=C/C=C/C=C(C)/C=C/C=C(C)/C=C/C2=C(C)CCCC2(C)C)C(C)(C)CCC1 | -1.64% | 
22 | CCCCCCCCCCCCCC[n+]1ccc(C)cc1 |  | 56.2 µM (active)
23 | Cc1c(C)c2c(c(C)c1O)CC[C@@](C)(CCC[C@@H](C)CCC[C@@H](C)CCCC(C)C)O2 | -0.831% | 
24 | C#CCOc1ccc2c(C)cc(=O)oc2c1 | -8.28% | 
25 | O=S(=O)(O)c1cc(O)c2c(N=Nc3ccc(Nc4ccccc4)c4c(S(=O)(=O)O)cccc34)cc(S(=O)(=O)O)cc2c1 |  | 11.2 µM (active)
26 | CC(=O)Oc1c(C)cc(OCC(O)CNC(C)C)c(C)c1C (configuration not stated) | -6.22% | 
27 | O=C1C(=O)c2ncccc2-c2cccnc21 |  | 50.1 µM (active)
28 | CCCCC(C)(O)C/C=C/[C@H]1[C@H](O)CC(=O)[C@@H]1CCCCCCC(=O)OC (some centres not stated) | 3.34% | 
29 | O=C(O)c1cc(O)c2c(c1)[O][Bi][O]2 | -3.77% | 
30 | CC(C(=O)O)c1ccc(N2Cc3ccccc3C2=O)cc1 (configuration not stated) | -11.2% | 
31 | CCCC(=O)Nc1ncnc2c1ncn2C1OC2COP(=O)(O)OC2C1OC(=O)CCC (configuration not stated) | -0.134% | 
32 | CC[N+](C)(C)Cc1ccccc1Br | 2.14% [at 54.9 µM] | 
33 | O=S(=O)(O)c1ccc2c(N=Nc3ccc(S(=O)(=O)O)c4ccccc34)c(O)c(S(=O)(=O)O)cc2c1 |  | 17.8 µM (active)
34 | CCCCCCOc1ccc(C(=N)N(CCCC)CCCC)c2ccccc12 |  | 39.8 µM (active)
35 | CC1(C)S[C@@H]2[C@H](NC(=O)[C@@H](NC(=O)N3CCNC3=O)c3ccccc3)C(=O)N2[C@H]1C(=O)O | 4.8% [at 54.9 µM] | 
36 | COc1ccc2c3c1O[C@H]1C[C@@H](O)C=C[C@@]31CCN(C)C2 | 2.31% | 
37 | Cc1ccccc1OCC(O)CNCCOc1ccc(C(N)=O)cc1 (configuration not stated) | -11.6% | 
